aSyn UTR act: Activators via SNCA 5'UTR binding, MLPCN | alpha-synuclein 5'UTR reporter, activators screen | activity score, % (tested at 7.5 µM), hits read low | hit rate 7.1% among 300,000 | AID 1814; in the data active = activity score below about -60%
Of the large screens only hits and unclear results are named; the others gave an inactive call. Not all results are given here.

Fc1ccccc1Nc1nc2ccccc2n2nnnc12	aSyn UTR act -146
O=C(Nc1nc2cc3c(cc2s1)OCO3)C1=COCCO1	none
COc1ccc(/C(N)=N/OC(=O)c2cccc([N+](=O)[O-])c2)cc1OC	aSyn UTR act -95.7
CCOC(=O)C(C)Oc1cccc2c(=O)n(CC(=O)NCc3ccc(F)cc3)ccc12 (stereo not drawn)	none
CCCc1cc(C(=O)Nc2ccc(C)cc2)no1	aSyn UTR act -103.6
O=C(Nc1nc2c(s1)CN(Cc1ccccc1)CC2)c1c(F)cccc1F	aSyn UTR act -82.1
CCOC(=O)COn1c(-c2cccc(Cl)c2)nc2ccc([N+](=O)[O-])cc21	aSyn UTR act -192.2
COc1ccc(C(=O)Cn2c(=N)n(C)c3ccccc32)cc1	aSyn UTR act -62.4
Cc1cc(NCCCN)nc(-c2ccccc2O)n1	aSyn UTR act -69
O=C(COc1ccccc1Cl)NCc1ccccc1	aSyn UTR act -72.3
c1cncc(-c2noc(-c3ccco3)n2)c1	aSyn UTR act -91
CN(c1ccc(C(=O)NCCSC(C)(C)C)cc1)S(C)(=O)=O	aSyn UTR act -81.1
C=CC(=O)N=c1sc2ccccc2n1-c1ccccc1	none
CC(C)c1nc2sc3ccccc3c(=O)c2c(=O)n1Cc1ccccc1	none
CCOC(=O)c1ccc(NC(=O)C2CCCO2)cc1 (stereo not drawn)	aSyn UTR act -98.7
O=C(Nc1cccc(/C=C/c2nc3ccccc3c(=O)[nH]2)c1)c1ccccc1Cl	aSyn UTR act -131.8
CC(=O)Oc1ccc(-c2csc(Nc3ccc(Cl)cn3)n2)cc1	aSyn UTR act -135
COc1cccc(C(=O)O/N=C(\N)c2ccncc2)c1OC	aSyn UTR act -84
O=[N+]([O-])c1ccc(-c2nc(C(Cl)Cl)c3ccccc3n2)cc1	none
Cc1ccc(NCCC(=O)c2cccc([N+](=O)[O-])c2)c(C)c1	aSyn UTR act -201
Clc1ccc(/C=C/c2ncc[nH]2)c(Cl)c1	aSyn UTR act -169
CCCc1cc(C(=O)N/N=C/c2cccn2C)cs1	aSyn UTR act -71.8
Fc1ccc(Nc2nc(-c3cccnc3)cs2)cc1	aSyn UTR act -264.9
CC1=CC(=C2C(=O)c3ccccc3C2=O)C=C(C)O1	aSyn UTR act -128.6
CC(=O)Nc1ccc(NC(=O)c2cc(-c3ccc(C)c(C)c3O)n[nH]2)cc1	aSyn UTR act -169.7
Cc1cc(C(=O)Nc2ccccn2)no1	aSyn UTR act -104.2
C/C(=N\Nc1nncc2ccccc12)c1cccc(OC(F)F)c1	aSyn UTR act -97
CCOc1ccc(Nc2nc(N)nc(CCl)n2)cc1	none
CC(C)Cc1nnc(NC(=O)Nc2ccccc2)s1	aSyn UTR act -115
N#Cc1c(NC(=O)c2ccco2)sc2c1CCC2	aSyn UTR act -133
C/C(=N\NC(=O)c1cccc(F)c1)c1cccc(NC(=O)c2ccc(F)cc2)c1	aSyn UTR act -72
CCc1ccc(Nc2cnn(-c3nc4ccccc4s3)c(=O)c2Cl)cc1	aSyn UTR act -80.5
COC(=O)c1sccc1NC(=O)c1ccc(Br)s1	aSyn UTR act -67
O=C(Nc1ccc(-c2nc3cccnc3s2)cc1)c1ccc(Cl)nc1	aSyn UTR act -151
O=C(NNC(=O)c1ccccc1OCc1ccc(F)cc1)c1ccccc1O	none
O=C(/C=C/c1ccc2c(c1)OCCCO2)c1ccccc1O	aSyn UTR act -311
O=c1c2ccccc2oc2nc(-c3ccco3)n(-c3ccccc3)c(=O)c12	aSyn UTR act -251.2
COc1cccc(-c2cc(C(=O)NC3CCCCC3)no2)c1	aSyn UTR act -202
CCN1C(=Nc2ccc(Cl)cc2)SC/C1=C\C(=O)OC	aSyn UTR act -80.6
CCOC(=O)c1oc2cccc(O)c2c1C	aSyn UTR act -80.8
Cc1ccc(NC(=O)N2CCc3ccccc3C2)cc1	aSyn UTR act -212.4
O=C(Cc1ccc(S(=O)(=O)N2CCOCC2)s1)Nc1ccc(N2CCOCC2)cc1	aSyn UTR act -99
Cc1nc(-c2ccc(NC(=O)Cc3ccccc3)cc2)cs1	aSyn UTR act -164
Cc1ccccc1C1=NC(c2ccc(F)cc2F)ON1 (stereo not drawn)	aSyn UTR act -90.0
COc1ccc(OC)c(Cc2nnc(CCC(=O)NC3CCCCCCC3)o2)c1	aSyn UTR act -118
Cc1cc(C)c(C#N)c(SCc2cn3ccccc3n2)n1	aSyn UTR act -88
CCCn1nc2cc(C(=O)NCCc3cccs3)ccc2c1OCC	aSyn UTR act -76
COc1cccc(N/C(C)=C/C(=O)c2ccc(Br)cc2)c1	aSyn UTR act -172
CCN(CC)c1ccc(/C=C2/SC(=O)N(C(C)C)C2=O)o1	aSyn UTR act -174.8
CC(=O)N(C)c1ccc(NC(=O)Nc2ccccc2C)cc1	aSyn UTR act -106.8
O=C(Nc1ccc(Nc2ccccc2)cc1)c1ccc(F)cc1	aSyn UTR act -74.8
COc1ccc(N/N=C(/N=Nc2nc(C)cc(=O)[nH]2)c2ccccc2)cc1	none
Cc1cc(-c2csc(NC(=O)c3cccc(S(=O)(=O)N(C)C)c3)n2)c(C)n1-c1ccccc1	aSyn UTR act -83.2
Fc1ccc(N2CCN(C3=Nc4cccc5cccc3c45)CC2)cc1	aSyn UTR act -173.5
Cn1cnnc1Sc1ccc(/C=C/C(=O)c2ccc(O)cc2)cc1[N+](=O)[O-]	aSyn UTR act -111
O=C(Nc1ccn(Cc2ccccc2F)n1)c1ccc(COc2cccc(Br)c2)cc1	aSyn UTR act -150
CCCCCc1nnc(NC(=O)C2CCCO2)s1 (stereo not drawn)	aSyn UTR act -90
FC(F)Oc1ccc(N=C2SCC3CCCCN23)cc1 (stereo not drawn)	aSyn UTR act -206.2
COc1ccc(-c2nn(-c3ccccc3)cc2C#N)cc1	aSyn UTR act -126.0
COc1ccc(C(=O)c2ccc(CC#N)s2)cc1	aSyn UTR act -150.2
CC(=O)c1ccc(NC(=O)C2(c3ccccc3)CCOCC2)cc1	aSyn UTR act -118
COc1ccc(C(NC(C)=O)c2cc(Cl)c3cccnc3c2O)cc1 (stereo not drawn)	none
CC(=O)Nc1cc(NC(C)=O)c(N=Nc2ccccc2)cc1C	aSyn UTR act -89.4
O=c1[nH]c(/C(Cl)=C/c2cc(Cl)ccc2O)nc2cc(Cl)ccc12	aSyn UTR act -89.7
CN1c2ccsc2/C(=N/Nc2ccccc2)CS1(=O)=O	aSyn UTR act -123
O=C1c2cccc3c(N4CCCCC4)ccc(c23)C(=O)N1c1cccc(O)c1	aSyn UTR act -77.6
Oc1ccc(Nc2nc3ccccc3nc2Nc2ccc(O)cc2)cc1	none
Cc1ccc2[nH]c(=O)c(-c3nc4ccccn4c3NCc3ccco3)cc2c1	aSyn UTR act -100.4
COc1ccccc1NC(NC(=O)c1ccco1)C(=O)c1ccccc1 (stereo not drawn)	aSyn UTR act -85.1
Cc1nc(NCCOc2ccccc2)sc1C(=O)Nc1ccccc1	aSyn UTR act -88
O=C(Nc1cccc(Cl)c1)c1ccc(OC(=S)N2CCOCC2)cc1	aSyn UTR act -182
COc1cc(CO)ccc1OCc1ccc(Cl)nc1	aSyn UTR act -102.5
O=C(Nc1ccc2c(c1)CCC2)c1ccc(F)c(S(=O)(=O)N2CCOCC2)c1	aSyn UTR act -74.3
Cc1occc1C(=O)N/N=C/C=C/c1ccccc1	aSyn UTR act -138
O=C(/C=C/c1ccc(Cl)cc1Cl)N1CCc2ccccc21	aSyn UTR act -192
Clc1ccccc1N=C1NN=C(c2cccs2)CS1	aSyn UTR act -160
CN1C(=O)NC(c2ccc(O)cc2)C(C(=O)c2cccs2)C1(O)C(F)(F)F (stereo not drawn)	aSyn UTR act -100
O=C(Nc1cccnc1)c1ccc(-c2ccccc2)cc1	aSyn UTR act -163
